Inconclusive results are not listed. Calls of active or inactive are those of the source. The call rests on the fitted dose curve; in most records, active means well fitted curve in the direction sought with a large enough effect; inconclusive means small, poorly fitted or top-dose-only effect, or another doubt; inactive means no such curve, though single readings can be large; an effect the other way counts as inactive or inconclusive.
Columns and labels:
[1] = test system: CRL-7250; experiment: Cytotoxic Profiling of Annotated Libraries Using Quantitative High-Throughput Screening (AID 1296008); conditions: Five cell lines viability, CellTiter-Glo ATP luminescence, 48-72 h; max response: hits give low values; further: nearly all actives have a fitted effect of over 60% in size; further: potency means the concentration at half of the fitted maximal effect; on max response: on the % scale 0 is the no-effect control and ±100 the full control effect
How it was run: (§1)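 Cells exposed to compounds for 48 or 72 hr at 37 degrees Celsius. Viability read as ATP-coupled luminescence with CellTiter-Glo after 10 min at room temperature.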

[2] = test system: HaCat; experiment: as above; conditions: Five cell lines viability, CellTiter-Glo ATP luminescence, 48-72 h; max response: hits give low values
How it was run: as §1

[3] = test system: KB-3-1; experiment: as above; conditions: Five cell lines viability, CellTiter-Glo ATP luminescence, 48-72 h; max response: hits give low values
How it was run: as §1

[4] = test system: NIH3T3; experiment: as above; conditions: Five cell lines viability, CellTiter-Glo ATP luminescence, 48-72 h; max response: hits give low values
How it was run: as §1

[5] = test system: HACAT; experiment: qHTS assay to identify novel small-molecules to repurpose for Merkel cell carcinoma treatment (AID 1296009); conditions: MCC and control cell lines, CellTiter-Glo viability, 72 h; at 44.8 µM (top of the series) unless noted; further: nearly all actives have a fitted effect of over 60% in size
How it was run: (§2)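 CellTiter-Glo luminescence after 72 hr compound exposure at 37 degree celsius gave cell viability. Libraries NPC and MIPE were run as 8- and 11-point dose responses; RLUs normalized to DMSO (negative) and no-cell (cytotoxicity) controls.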

[6] = test system: C33A; experiment: Primary qHTS to identify gynecologic anti-cancer compounds using libraries of approved drugs and bioactive compounds (AID 1345084); conditions: Gynecologic cancer cell panel viability, ATPlite luminescence, 48 h; series mostly up to 57.5 µM; further: on the % scale 0 is the no-effect control and ±100 the full control effect; nearly all actives have a fitted effect of over 55% in size
How it was run: (§3)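 Luminescence from the ATPlite ATP-monitoring reagent indicates viable cell number; lower signal means cytotoxicity. Cells received compound 16 h after seeding and were exposed for 48 h across five concentrations.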

[7] = test system: CAOV3; experiment: as above; conditions: Gynecologic cancer cell panel viability, ATPlite luminescence, 48 h; series mostly up to 57.5 µM
How it was run: as §3

[8] = test system: CASKI; experiment: as above; conditions: Gynecologic cancer cell panel viability, ATPlite luminescence, 48 h; series mostly up to 57.5 µM
How it was run: as §3

[9] = test system: Es-2; experiment: as above; conditions: Gynecologic cancer cell panel viability, ATPlite luminescence, 48 h; series mostly up to 57.5 µM
How it was run: as §3

[10] = test system: HeLa; experiment: as above; conditions: Gynecologic cancer cell panel viability, ATPlite luminescence, 48 h; series mostly up to 57.5 µM
How it was run: as §3

[11] = test system: Hek293T; experiment: as above; conditions: Gynecologic cancer cell panel viability, ATPlite luminescence, 48 h, control line for the selectivity index; series mostly up to 57.5 µM
How it was run: as §3

[12] = test system: JEG-3; experiment: as above; conditions: Gynecologic cancer cell panel viability, ATPlite luminescence, 48 h; series mostly up to 57.5 µM
How it was run: as §3

[13] = test system: OV90; experiment: as above; conditions: Gynecologic cancer cell panel viability, ATPlite luminescence, 48 h; series mostly up to 57.5 µM
How it was run: as §3

[14] = test system: NIH3T3; experiment: qHTS assay to identify novel small-molecules to repurpose for Merkel cell carcinoma treatment (AID 1296009); conditions: MCC and control cell lines, CellTiter-Glo viability, 72 h; series mostly up to 44.8 µM; further: nearly all actives have a fitted effect of over 60% in size
How it was run: as §2

COC(=O)C[C@H]1C(C)(C)[C@H](OC(=O)c2ccccc2)C2CC3=C4CC(=O)O[C@@H](c5ccoc5)[C@]4(C)CCC3[C@@]1(C)C2=O (some centres not stated)
inactive: max response [1] -6.86% | outcome [2] | max response [3] 0.65% | max response [4] 0.65% | outcome [5] inactive [at 17.4 µM] | Potency [6] | Potency [7] | Potency [8] | Potency [9] | Potency [10] | Potency [11] | Potency [12] | Potency [13]

COc1ccc(-c2cnc3c(-c4cccc5ncccc45)cnn3c2)cc1
inactive: outcome [1] | outcome [2] | max response [3] -5.9% | max response [4] -19.7% | outcome [5] | Potency [6] | Potency [7] | Potency [8] | Potency [9] | Potency [10] | Potency [11] | Potency [12] | Potency [13]

CCCn1cc2c(nc(NC(=O)Nc3ccc(OC)cc3)n3nc(-c4ccco4)nc23)n1
inactive: max response [1] 4.71% | outcome [2] | max response [3] 9% | outcome [4] | outcome [5] | Potency [6] | Potency [7] | Potency [8] | Potency [9] | Potency [10] | Potency [11] | Potency [12] | Potency [13]

CC(=O)O[C@@H]1C[C@@]2(C)C(CC[C@]3(C)C2CC=C2C4CC(C)(C)CC[C@]4(C(=O)O)CC[C@]23C)C(C)(C)[C@H]1O (some centres not stated)
inactive: max response [1] 3.23% | outcome [2] | max response [3] -16.7% | max response [4] -4.52% | outcome [5] inactive [at 17.4 µM] | Potency [6] | Potency [7] | Potency [8] | Potency [9] | Potency [10] | Potency [11] | Potency [12] | Potency [13]

O=C(O)c1ccc(S(=O)(=O)N(Cc2ccc(OC(F)(F)F)cc2)c2ncc(C(F)(F)F)cc2Cl)cc1
inactive: max response [1] -3.34% | outcome [2] | max response [3] 0.52% | max response [4] -0.0805% | outcome [5] | Potency [6] | Potency [7] | Potency [8] | Potency [9] | Potency [10] | Potency [11] | Potency [12] | Potency [13]

COc1ccncc1C(=O)NC(=O)Nc1ccc(-c2ccccc2)c(C(F)(F)F)c1
inactive: outcome [1] | outcome [2] | max response [3] -11.2% | max response [4] 3.25% | outcome [5] | Potency [6] | Potency [7] | Potency [8] | Potency [9] | Potency [10] | Potency [11] | Potency [12] | Potency [13]

CC(C)[C@@H](c1ccc(C(F)(F)F)cc1CN(Cc1cc(C(F)(F)F)cc(C(F)(F)F)c1)c1nnn(C)n1)N1CCC(C(=O)O)CC1
inactive: max response [1] -8.05% | outcome [2] | max response [3] -11.9% | max response [4] 4.8% | outcome [5] | Potency [6] | Potency [8] | Potency [9] | Potency [10] | Potency [11] | Potency [12] | Potency [13]

COc1cc2ncnc(Nc3ccc(F)c(Cl)c3)c2cc1O
inactive: outcome [1] | max response [3] -4.6% | outcome [4] | Potency [14] | Potency [6] | Potency [7] | Potency [8] | Potency [9] | Potency [10] | Potency [11] | Potency [12]
active: Potency [2] 1300 nM

COc1cc(N(C)CCN(C)C)c(N)cc1Nc1nccc(-c2cn(C)c3ccccc23)n1
inactive: max response [1] -5.14% | max response [2] -1.2% | max response [3] -6.79% | outcome [4] | Potency [14] | Potency [6] | Potency [7] | Potency [8] | Potency [9] | Potency [10] | Potency [11] | Potency [12] | Potency [13]

C=CCCN1CCC2(CC1)CN(C(=O)c1c(F)cccc1F)c1ccc(Cl)cc12
inactive: outcome [1] | max response [2] -0.627% | outcome [3] | outcome [4] | Potency [14] | Potency [6] | Potency [7] | Potency [8] | Potency [9] | Potency [10] | Potency [11] | Potency [12] | Potency [13]

COc1cc2c(cc1OCCCN1CCCC1)N=C(N)C21CCC1
inactive: max response [1] -5.27% | max response [2] 2.83% | max response [3] 0.253% | outcome [4] inactive; activator | Potency [14] | Potency [6] | Potency [7] | Potency [8] | Potency [9] | Potency [10] | Potency [11] | Potency [12] | Potency [13]

C=C1CCC[C@]2(C)CC/C(=C(/CO)C(=O)OC)C[C@@H]12
inactive: max response [1] -7.08% | outcome [2] | max response [3] -2.83% | max response [4] 2.53% | outcome [5] | Potency [6] | Potency [8] | Potency [9] | Potency [10] | Potency [11] | Potency [12] | Potency [13]

CCCC(=O)C1(c2ccccc2)CCN(C(=O)[C@@H](Cc2ccc(OC)cc2)NC(=O)[C@@H](N)Cc2cncn2C)CC1
inactive: max response [1] 3.05% | outcome [2] | max response [3] -9.44% | max response [4] -0.497% | outcome [5] | Potency [6] | Potency [8] | Potency [9] | Potency [10] | Potency [11] | Potency [12] | Potency [13]

COc1ccc([C@H](Cc2ccncc2)c2ccccc2)cc1OC1CCCC1
inactive: max response [1] -5.35% | outcome [2] | max response [3] -4.42% | max response [4] -22.8% | outcome [5] | Potency [6] | Potency [8] | Potency [9] | Potency [10] | Potency [11] | Potency [12] | Potency [13]
